The panel holds about 83,000 compounds, 20% with a hit somewhere; the sample as a whole holds those more often.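 48-hour exposure, single concentration, 96-well plates; percent growth endpoint where 0 means no net growth. Active: below 10.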 Unmarked numbers belong to inactive results. Activity calls are given as the source filed them.

Experimental findings from PubChem BioAssay (NCI) are described below.

This experiment relates to NCI-H322M lung. The experiment in a line: NCI-60 one-dose screen, 48 h (100 = growth as untreated, 0 = no growth, -100 = all killed). To be noted: 10 µM unless noted. Here is the method: Growth inhibition of the NCI-H322M human Non-Small Cell Lung tumor cell line is measured as a screen for anti-cancer activity. Cells are grown in 96 well plates and exposed to the test compound for 48 hours. Compounds are tested at a single concentration, which is 10^-5 M for most compounds. The reported endpoint is percent growth (GI% or GIPRCNT), where numbers from 0 - 100% represent growth inhibition, and numbers from -100% - 0 represent cell death. For example, a value of 40 represents 60% growth inhibition. A value of 0 means no net growth occurred over the course of the experiment. A value of -40 indicates 40% of cells at the beginning of the experiment died by the end of the experiment. A value of -100 means all cells are dead at the end of the experiment.
NCI-60 Human Tumor Cell Lines Screen was performed using the standard one-dose NCI protocol, which is described in more detail at https://dtp.cancer.gov/discovery_development/nci-60/default.htm.
Compounds with GIPRCNT values below 10 were considered active. Activity score was based on GIPRCNT using the following formula: […]
Score is 0 for GIPRCNT values of 100 or above, 50 for GIPRCNT values of 0, and 100 for GIPRCNT values of -100.
Take `CC(=O)[C@@H]1CC[C@]2(CO)CC[C@]3(C)[C@H](CC[C@@H]4[C@@]5(C)CCCNC(C)(C)[C@@H]5CC[C@]43C)[C@@H]12`: the growth was 88.8%.

`N=C1C(c2nc3ccccc3s2)=C(O)CN1c1cc(Cl)cc(Cl)c1`: the growth was 89.1%.

As for `CCOC(=O)[C@@H](C)C[C@H](Cc1ccccc1)NC(=O)c1csc([C@@H](C[C@H](C(C)C)N(C)C(=O)[C@@H](NC(=O)[C@H]2C[C@H](O[Si](C)(C)C(C)(C)C)CCN2C)C(C)C)OC(C)=O)n1`, the growth was 25% [9.25 µM].

As for `COc1ccc(C(=O)c2cc(C)c(OC)c(C)c2)c(OC)c1OC(=O)C(Cl)Cl`, the growth is 42.8%.

With `O=C(Nc1ncc(Cc2cc(Cl)ccc2Cl)s1)c1cccs1`, the growth was 62.7%.

As to `NS(=O)(=O)c1ccc(CCn2c(SCC(=O)c3ccc(Cl)cc3)nc3ccccc3c2=O)cc1`, the growth is 96.3%.

For the molecule `CCCOC(=O)N[C@H]1CCc2c(Cl)c(OC)c(OC)c(OC)c2-c2ccc(SC)c(=O)cc21`, the growth is 31.8%.

Take `CC(=O)CCC(=O)OCc1cc(=O)c(O)co1`: the growth is 98.2%.

On to `Oc1ccc(C2c3ccccc3Oc3ccccc32)c2cccnc12`, for which the growth is 24.3%.

Take `C=C(C)[C@@H]1CC[C@]2(C(=O)N3CCN(C)CC3)CC[C@]3(C)[C@H](CC[C@@H]4[C@@]5(C)CC[C@H](OCCC#N)C(C)(C)[C@@H]5CC[C@]43C)[C@@H]12`: the growth was 103%.

On to `CCNC(=O)Oc1ccc(/C(=C(\C)c2ccccc2)c2ccc(OCCN3CCCCC3)cc2)cc1`, for which the growth was 82.7%.

In the case of `c1ccc(-c2c(-c3ccccc3)[n+](Cc3ccc4ccccc4c3)c(-c3cccc4ccccc34)n2Cc2ccc3ccccc3c2)cc1`, the growth was 4.47% (active).

As to `CC(=O)OC[C@]12CC[C@@H](C(=O)CBr)[C@@H]1[C@H]1CC[C@@H]3[C@@]4(C)CC[C@H](OC(C)=O)C(C)(C)[C@@H]4CC[C@@]3(C)[C@]1(C)CC2`, the growth was 103%.

In the case of `Cn1ccc2c1CC1CN(Cc3ccco3)C(=O)C1C2C(=O)O` (stereo not given), the growth was 99.3%.

Turning to `O=C(C1CCC1)N1N=C(c2ccc(-n3ccc(C(F)(F)F)n3)cc2)CC1c1ccc[nH]1` (stereo not given), the growth was 90.1%.

For `O=C(N/N=C/c1ccc(Oc2ccccc2)cc1)c1cnn2c1NC(c1ccccc1)C2` (stereo not given), the growth is 32.2%.

With `Cc1cc(C(=O)/C=C/c2ccc[nH]2)ccc1-n1ccc(C(F)(F)F)n1`, the growth is 97.5%.

For `Nc1c(C(=O)Nc2cccc3cnccc23)sc2nc3c(cc12)C(=O)CCC3`, the growth was 102%.

`O=C(CCN1CCCC1)Nc1ccc2c(NCc3ccccc3)c3ccccc3nc2c1`: the growth is -0.926% (active).

For `COc1ccc(C(=O)C2C(C#N)C(C#N)C3C=Cc4ccccc4N32)cc1` (stereo not given), the growth is 53.5%.

Take `Nc1ccccc1NC(=O)c1ccc(-n2nc(-c3ccccc3)c3ccccc32)cc1`: the growth is 83.5%.

As to `Cc1ccc(NC(=O)c2cc(-c3nc4ccccc4s3)c(=O)n(NS(=O)(=O)c3ccc(Cl)cc3)c2N)cc1`, the growth is 97.8%.

Take `COc1ccc(OC)c(CCn2cncc2-c2c[nH]c3ccccc23)c1`: the growth was 82.8%.

Turning to `CC1(C)c2[nH]c3ccccc3c2C[C@]2(C)[C@H]3C(=O)C=C4[C@@H]5C[C@@](C)(C(N)=O)CC[C@]5(C)CC[C@@]4(C)[C@]3(C)CC[C@@H]12`, the growth was 66.4%.

As to `COc1cc2c(cc1OC)C(=O)/C(=C/c1cc(C)c(O)c(C)c1)S2`, the growth was 50.4%.

As to `CCOc1ccc(/C=N/Nc2cc(C)nc3ccc(Br)cc23)cc1`, the growth is 93.5%.

For the molecule `COc1cc(NC(=O)CSc2nc3ccc(C)cc3c(=O)n2Cc2ccccc2)cc(OC)c1OC`, the growth was 63.4%.

For the molecule `COc1cc(/C=N/NC(=O)c2cnn3c2NC(c2ccccc2)C3)ccc1Oc1ccccc1` (stereo not given), the growth is 30.8%.

Regarding `CC(C)N1C(=O)S/C(=C2/SC(=O)N(C(C)C)C2=O)C1=O`, the growth is 93.4%.

Regarding `C/C(=N\NC(=O)CSc1nc2ccccc2c(=O)n1CCc1ccc(S(N)(=O)=O)cc1)c1ccccn1`, the growth is 25.9%.

On to `C=C(C)[C@@H]1CC[C@]2(C(=O)N3CCN(C)CC3)CC[C@]3(C)[C@H](CC[C@@H]4[C@@]5(C)CC[C@H](O)C(C)(C)[C@@H]5CC[C@]43C)[C@@H]12`, for which the growth was 10.4%.

Regarding `COc1cc(NC(C)CCCNC(=O)CCC(=O)NCCCNCCCCCCCCCCNCCCNC(=O)CCC(=O)NCCCC(C)Nc2cc(OC)cc3cccnc23)c2ncccc2c1` (stereo not given), the growth was 32.1% [8 µM].

Consider `O=C(/C=C/c1c(-c2ccc(Cl)cc2)nn(-c2ccccc2)c1C(F)(F)F)c1ccc(Cl)cc1`, for which the growth is 93.3%.

As for `C=C1C(=O)O[C@H]2[C@H]1CC/C(COC(=O)NCc1c[nH]c3ccc(Br)cc13)=C\CC[C@@]1(C)O[C@@H]21`, the growth is 74%.

As to `CC(C)(C)[Si](C)(C)OC1[C@@H](O[Si](C)(C)C(C)(C)C)[C@@H](CNC(=O)NC(=O)CCl)O[C@H]1n1cnc2c(NC(=O)Nc3ccccc3)ncnc21` (stereo not given in full), the growth was 120%.

Consider `CCCCCN1C=C/C(=C\C(=O)N2CCCc3ccccc32)c2ccccc21`, for which the growth was 102%.

As for `N#CC(C#N)=Cc1cc2ccccc2nc1Oc1ccc(C(F)(F)F)cc1`, the growth was 99.2%.

Turning to `CCOC(=O)CSc1nc2ccccc2c(=O)n1Cc1ccc(S(N)(=O)=O)cc1`, the growth is 99.7%.

Take `N#CC1=C(/N=C/c2ccccc2)Oc2c(ccc3ccccc23)C1c1ccc([N+](=O)[O-])cc1` (stereo not given): the growth was 93.8%.

As to `COc1ccc(OC)c(-c2cc(-c3ccc(Cl)cc3)c3c(N)c(C(=O)c4ccc(Cl)cc4)sc3n2)c1`, the growth was 93.6%.
